{"source": "PubChem BioAssay AID463195", "about": "(Sanford-Burnham Center for Chemical Genomics, 2010)", "note": "The campaign covered roughly 330,000 compounds. About 4,600 (1.4%) were called active. The list comes from a sample in which actives are over-represented; it also holds similar structures and randomly drawn compounds. A number with no mark means an inactive call.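 The calls were made as follows: active = inhibition of 40% or more at the single tested concentration; inactive = the rest.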"}
{"assay": "wild-type TIM10 yeast growth inhibition – luminescence, uHTS, counter-screen for tim10-1 yeast inhibitor project, primary screen (AID 463195);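 also: wild-type TIM10 isogenic control strain grown at permissive 25 °C; 0% = DMSO yeast wells and 100% = minimal medium wells without yeast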", "conditions": "S. cerevisiae TIM10 strain growth, BacTiter-Glo luminescence, 24 h; at 10 µM; active compounds read high"}
{"smiles": "COc1ccccc1C(=O)N/C(=C/c1ccco1)C(=O)Nc1ccc(C(=O)O)cc1", "inhibition": "-3.06%"}
{"smiles": "Cc1nc(-c2ccccc2)sc1C(=O)/C=C/N(C)C", "inhibition": "7.98%"}
{"smiles": "CCOC(=O)c1sc2nc(C)nc(Nc3ccc(OC)c(OC)c3)c2c1C", "inhibition": "-3.77%"}
{"smiles": "COC(=O)c1ccc(OC(=O)c2nn(C)cc2Cl)c(OC)c1", "inhibition": "8.9%"}
{"smiles": "Cc1ccc(F)cc1NC(=O)N1CCCN(c2ccc(C(F)(F)F)cn2)CC1", "inhibition": "21.2%"}
{"smiles": "O=S(=O)(c1cccc(-c2cn3ccccc3n2)c1)N1CCCC1", "inhibition": "9%"}
{"smiles": "O=C(Nc1cccc(Cl)c1Cl)c1ccccc1NC(=O)C1CC=CCC1C(=O)O", "note": "(configuration not stated)", "inhibition": "-0.652%"}
{"smiles": "O=C1c2ccccc2S(=O)(=O)c2cc(N3CCN(c4ccccn4)CC3)ccc21", "inhibition": "-6.37%"}
{"smiles": "Cc1ccccc1OCC(=O)Nc1ccc(N2CCN(C(=O)C(C)C)CC2)c(Cl)c1", "inhibition": "65.5% (active)"}
{"smiles": "CC(=O)C1=C(O)C(=O)N(c2cccnc2)C1c1ccc([N+](=O)[O-])cc1", "note": "(configuration not stated)", "inhibition": "-3.83%"}
{"smiles": "COc1ccc(N2C(=O)CC(Sc3n[nH]c(-c4ccc(C)cc4)n3)C2=O)cc1", "note": "(configuration not stated)", "inhibition": "54% (active)"}
{"smiles": "CCOC(=O)N/N=C/c1cn(Cc2ccccc2Cl)c2ccccc12", "inhibition": "22%"}
{"smiles": "NC(=S)N/N=C/c1coc2cc(Cl)ccc2c1=O", "inhibition": "42.4% (active)"}
{"smiles": "O=C(Nc1ccc(Br)cn1)c1ccc([N+](=O)[O-])cc1Cl", "inhibition": "14.3%"}
{"smiles": "Cc1cc(C(=O)CC#N)c(C)n1CC(F)(F)F", "inhibition": "-1.63%"}
{"smiles": "COCCNc1nc(-n2nc(C)cc2C)nc2sc3c(c12)CCCC3", "inhibition": "26.3%"}
{"smiles": "CCOC(=O)C(=Cc1ccccc1OC)C(=O)OCC", "inhibition": "49% (active)"}
{"smiles": "CNC(=O)NC(=O)C(OC(=O)c1cccc(S(=O)(=O)N2CCCCC2)c1)c1ccccc1", "note": "(configuration not stated)", "inhibition": "15.5%"}
{"smiles": "O=C(CN1CCCCC1)NC(=O)Nc1ccccc1F", "inhibition": "-12.6%"}
{"smiles": "C=CCn1c2ccccc2c2nnc(SCc3[nH]c(=O)[nH]c3C(=O)CCCCC(=O)OCC)nc21", "inhibition": "2.76%"}
{"smiles": "CC(=O)Nc1ccc(S(=O)(=O)N(C)CC(=O)NCCC2=CCCCC2)cc1", "inhibition": "3.82%"}
{"smiles": "Cc1cccc(C(=O)Nc2ccc(C(=O)/C=C/c3cccs3)cc2)c1", "inhibition": "10%"}
{"smiles": "Cc1ccc(C2=N/C(=C\\c3ccc(OS(=O)(=O)c4ccc(C)cc4)cc3)C(=O)O2)cc1", "inhibition": "-5.54%"}
{"smiles": "O=[N+]([O-])c1ccc(N2CCN(c3ccc(F)cc3)CC2)cn1", "inhibition": "9.61%"}
{"smiles": "Cc1c(C)c(C)c(S(=O)(=O)NCCc2ccccn2)c(C)c1C", "inhibition": "7.03%"}
{"smiles": "CC(=O)N(Cc1cccs1)C1CCOC(C)(C)C1", "note": "(configuration not stated)", "inhibition": "-0.323%"}
{"smiles": "O=C(CN1CCN(S(=O)(=O)c2ccc3ccccc3c2)CC1)NC(=O)NC1CCCCC1", "inhibition": "44.2% (active)"}
{"smiles": "Cn1c(CNC(=O)c2ccco2)nnc1SCC(=O)N1CCN(c2ccccc2)CC1", "inhibition": "2.03%"}
{"smiles": "COc1ccc(-c2cc3nc(C)c(CCC(=O)NC(C)CCc4ccco4)c(C)n3n2)c(OC)c1", "note": "(configuration not stated)", "inhibition": "23.7%"}
{"smiles": "N#Cc1cccc(Nc2c3c(nc4ccccc24)CCCC3)c1", "inhibition": "22.5%"}
{"smiles": "COC(=O)C(C)NC(=O)COc1ccc2ccccc2c1", "note": "(configuration not stated)", "inhibition": "4.55%"}
{"smiles": "CS(=O)(=O)N1CCN(CC(=O)NC2CCCC2)CC1", "inhibition": "1.42%"}
{"smiles": "Oc1ccc(/C=N/N(Cc2ccccc2)c2ccccc2)cc1", "inhibition": "46% (active)"}
{"smiles": "Cc1nnnn1/C(=C\\c1ccccc1)C(=O)OCC(=O)N1CC2(C)CC1CC(C)(C)C2", "note": "(configuration not stated)", "inhibition": "62.3% (active)"}
{"smiles": "Cc1cccc(NC(=S)NCCN(C2CCCCC2)C2CCCC2)c1", "inhibition": "11.8%"}
{"smiles": "Cn1c(Cc2csc(N)n2)nnc1SC/C=C/c1ccccc1", "inhibition": "7.09%"}
{"smiles": "O=Cc1c(Nc2ccccc2Cl)nc2ccccn2c1=O", "inhibition": "4.5%"}
{"smiles": "COc1ccc(N2CCC(CNC(=S)Nc3c(C)cccc3C)C2)cc1", "note": "(configuration not stated)", "inhibition": "16.7%"}
{"smiles": "COc1ccc(CS(=O)/C(Cl)=C(/Cl)C(=O)Nc2ccc(OC)nc2)cc1", "note": "(configuration not stated)", "inhibition": "88.3% (active)"}
{"smiles": "COc1ccccc1-c1n[nH]c2c1[C@H](C)CC[C@H]2C(C)C", "inhibition": "56% (active)"}
{"smiles": "CC1CCC(NC(=O)C2c3ccccc3C(=O)N2Cc2ccc3c(c2)OCO3)CC1", "note": "(configuration not stated)", "inhibition": "0.084%"}
{"smiles": "O=C(NCc1cccnc1)c1cn(-c2ccccc2)nc1-c1cccs1", "inhibition": "2.96%"}
{"smiles": "COC(=O)Cc1c(O)ccn(Cc2cccc(C(F)(F)F)c2)c1=O", "inhibition": "11.1%"}
{"smiles": "CCC1CCC2(CC1)NC(=O)N(CC(=O)Nc1ccc(OC)cc1)C2=O", "note": "(configuration not stated)", "inhibition": "-4.33%"}
{"smiles": "CN(C(=O)CN(CCO)CC(=O)N(C)C(C)(C)Cc1ccccc1)C(C)(C)Cc1ccccc1", "inhibition": "15.9%"}
{"smiles": "O=C(Nc1cccc(S(=O)(=O)N2CCCCC2)c1)c1cncc(Br)c1", "inhibition": "8.29%"}
{"smiles": "CS(=O)(=O)N(CC(=O)N1CCOCC1)c1ccc2c3c(cccc13)CC2", "inhibition": "8.14%"}
{"smiles": "COCCCC1CCN(C(=O)C2CCC(=O)N(C3CCCCCC3)C2)CC1", "note": "(configuration not stated)", "inhibition": "2.49%"}
{"smiles": "COc1ccc(/C=C(\\C#N)C(=O)ONC2=NCCCCC2)cc1", "inhibition": "48.5% (active)"}
{"smiles": "C[C@H](NC(=O)OC(C)(C)C)c1nnc(SCC(=O)Nc2ccc(Br)cc2)o1", "inhibition": "9.84%"}
{"smiles": "CC(=O)c1c(C)n([O-])c2ccccc2[n+]1=O", "inhibition": "-2.57%"}
{"smiles": "COc1cccc(CNC(C)C(=O)Nc2ccc(S(=O)(=O)N3CCCC3)cc2)c1", "note": "(configuration not stated)", "inhibition": "18.4%"}
{"smiles": "Nc1ccccc1SC(C[N+](=O)[O-])c1ccccc1", "note": "(configuration not stated)", "inhibition": "59.3% (active)"}
{"smiles": "CN(CC(=O)Nc1ccccc1C(F)(F)F)C(=O)Cc1ccccc1F", "inhibition": "12.1%"}
{"smiles": "CC(NC(=S)Nc1ccccc1)C1COc2ccccc2O1", "note": "(configuration not stated)", "inhibition": "47.6% (active)"}
{"smiles": "COc1cc(NC(=O)COC(=O)c2ccc([N+](=O)[O-])s2)cc(OC)c1OC", "inhibition": "32.6%"}
{"smiles": "COC(=O)c1ccc(CNC(=O)c2ccc(S(=O)(=O)N3CCCCCC3)cc2)cc1", "inhibition": "-4.47%"}
{"smiles": "CCN(C(=O)COc1ccc(C(=O)c2ccccc2)cc1)c1ccccc1", "inhibition": "16.5%"}
{"smiles": "O=C(CNS(=O)(=O)c1ccc(Br)s1)N1CCN(C(=O)c2ccco2)CC1", "inhibition": "-4.25%"}
{"smiles": "CC1CCCC(C)N1C(=O)CN1CCN(c2nc(-c3ccc(F)cc3)cs2)CC1", "note": "(configuration not stated)", "inhibition": "44.9% (active)"}
{"smiles": "COC(=O)c1sccc1NC(=O)CSc1ccccc1NS(=O)(=O)c1cc(Cl)ccc1Cl", "inhibition": "10%"}
{"smiles": "COc1ccc(C(=O)N2CCCC(C(=O)c3ccccc3OC)C2)cc1OC", "note": "(configuration not stated)", "inhibition": "1.3%"}
{"smiles": "Fc1ccc(Cn2nnnc2C(c2cccs2)N2CCCCCC2)cc1", "note": "(configuration not stated)", "inhibition": "23.6%"}
{"smiles": "C/C(CC1CC(C)(C)OC1=O)=N/Nc1nc(-c2ccccc2)cs1", "note": "(configuration not stated)", "inhibition": "17.6%"}
{"smiles": "COCCNC(=O)C(OC(=O)c1cccs1)c1ccc(F)cc1", "note": "(configuration not stated)", "inhibition": "10.9%"}
{"smiles": "O=C(COc1ccccc1Cl)Nc1ccccc1C(=O)NC1CC1", "inhibition": "4.12%"}
{"smiles": "Cn1c(CC2Sc3ccccc3NC2=O)nnc1SCC(=O)c1ccc(Cl)cc1", "note": "(configuration not stated)", "inhibition": "2.41%"}
{"smiles": "Oc1ccc(-c2cccc(-c3ccc(O)cc3)c2)cc1", "inhibition": "-32.3%"}
{"smiles": "CC(OC(=O)c1ccc(S(=O)(=O)N2CCOCC2)cc1)c1ccccc1", "note": "(configuration not stated)", "inhibition": "10.1%"}
{"smiles": "Cn1nnc2cc(C(=O)NCCC3=CCCCC3)ccc21", "inhibition": "9.76%"}
{"smiles": "CCc1ccc(C(=O)NN=C2CCCCCC2)s1", "inhibition": "-0.295%"}
{"smiles": "Cc1ccc(S(=O)(=O)/N=C(/NC(=S)Nc2c(C)n(C)n(-c3ccccc3)c2=O)c2ccccc2)cc1", "inhibition": "2.05%"}
{"smiles": "COc1ccc(OCC(=O)OCCN(C)C)cc1", "inhibition": "6.08%"}
{"smiles": "O=C(CCC1CCCN(C(=O)c2ccc(F)c(F)c2)C1)N1CCN(c2ccccn2)CC1", "note": "(configuration not stated)", "inhibition": "13.4%"}
{"smiles": "Nc1cccc(-c2cc(-c3ccccc3)nc(-c3cccc(N)c3)n2)c1", "inhibition": "44.2% (active)"}
{"smiles": "O=[N+]([O-])c1ccccc1/C=N/n1c(COc2ccccc2)n[nH]c1=S", "inhibition": "17.8%"}
{"smiles": "Cc1oc2c(c1C(=O)N1CCOCC1)C(=O)c1ccccc1C2=O", "inhibition": "46.1% (active)"}
{"smiles": "O=S(=O)(NN=C1CCCCCCC1)c1ccc(Br)cc1", "inhibition": "17.3%"}
{"smiles": "CC(=O)Oc1ccc(N(C(C)=O)S(=O)(=O)c2ccc3ccccc3c2)cc1Br", "inhibition": "48.2% (active)"}
{"smiles": "Cc1ccc(-c2nn(C(C)(C)C)c3ncnc(N)c23)cc1", "inhibition": "46.3% (active)"}
{"smiles": "CC1CC(=S)Nc2ccccc2N1Cc1ccccc1", "note": "(configuration not stated)", "inhibition": "46.2% (active)"}
{"smiles": "CC(C)COc1ccc(C(=O)OCC(=O)NCCC2=CCCCC2)cc1", "inhibition": "11.3%"}
{"smiles": "Cn1c(=O)oc2cc(S(=O)(=O)NCCC(=O)NCc3ccccc3Cl)ccc21", "inhibition": "6.26%"}
{"smiles": "COc1ccccc1C(=O)COC(=O)CSCC(=O)Nc1cc(C)on1", "inhibition": "11.1%"}
{"smiles": "Cc1ccc(NC(=O)COC(=O)CN2CCCCCC2=O)c(C)c1", "inhibition": "7.63%"}
{"smiles": "COc1ccc(NC(=S)NCCN2CCC(C)CC2)cc1", "inhibition": "4.83%"}
{"smiles": "FC(F)(F)c1cnc(Oc2ccccc2-c2nnc(-c3ccc(Cl)cc3)o2)c(Cl)c1", "inhibition": "92.4% (active)"}
{"smiles": "c1ccc2c(NCC3CCCO3)nc(-c3ccncc3)nc2c1", "note": "(configuration not stated)", "inhibition": "19.5%"}
{"smiles": "Cn1nccc1/C=N\\NC(=O)c1ccc(Cl)cc1", "inhibition": "-2.29%"}
{"smiles": "Cc1ccc(CNC(=O)c2cccc3c2C(=O)c2ccc(N4CCC(C)CC4)cc2S3(=O)=O)cc1", "inhibition": "4.75%"}
{"smiles": "CCC1CCc2c(sc(NC(C)=O)c2C#N)C1", "note": "(configuration not stated)", "inhibition": "7.23%"}
{"smiles": "Cc1cc(C)cc(OCC(=O)O/N=C(\\N)Cc2ccc([N+](=O)[O-])cc2)c1", "inhibition": "18.5%"}
